Screening results deposited in PubChem BioAssay by National Center for Advancing Translational Sciences (NCATS).
Hits are enriched below; roughly 11% of the tested compounds scored in any of these assays.
Pf growth 96h: P. falciparum growth inhibition at 96 hour, primary screen for plastid delayed-death inhibitors; AID 504834; P. falciparum luciferase reporter growth, 96 h; Potency, µM (doses to about 28.7 µM), without a hit: top-dose activity change, negative = inhibition, hits mostly inhibitors; actives 6.9% (n = 320,000); note: % is set by controls: 0 for no effect and ±100 for the full control effect
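P. falciparum expressing integrated firefly luciferase, in erythrocytes at 2% hematocrit, 0.05% parasitemia, incubated with compounds 96 h at 37 C, 5% CO2. Growth inhibition read as loss of luminescence; two-generation exposure targets delayed-death apicoplast inhibitors.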
NS1 function inh: inhibitors of influenza NS1 protein function | actives 0.4% (n = 270,000) | AID 2326 | Potency, µM (doses to about 46.1 µM), without a hit: at the highest dose activity, positive = more growth; calls by dose curve; note: actives are rising curves; nearly all actives have a fitted effect of over 50% in size
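S. cerevisiae expressing influenza A NS1, grown in glucose, washed, then diluted 1:100 into pH 6.0 -URA galactose medium with 23 nl compound. Growth recovery read as OD600; NS1-free strain serves as control.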
Vaccinia Venus: inhibitors of vaccinia virus (Venus reporter); Vaccinia virus Venus reporter expression, fluorescence; Potency, µM (doses to about 36.5 µM), without a hit: top-dose activity change, negative = inhibition, usual class: inhibitors; actives 0.46% (n = 330,000); AID 720580; calls by dose curve; tested in A549 cells; note: % is set by controls: 0 for no effect and ±100 for the full control effect; nearly all actives have a fitted effect of over 30% in size
HCV inhibitor: HCV inhibition; Huh7.5.1 HCVcc-Cre infection, luciferase reporter, 44 h; Potency, µM (titrated, usually from 41.8 µM), for inactives: at the highest dose activity change, negative = inhibition, actives largely listed as inhibitors; actives 3.4% (n = 340,000); AID 651820; note: % is set by controls: 0 for no effect and ±100 for the full control effect
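Cells (1,000/well) were plated 4 h before compound, then infected with HCVcc-Cre virus (~0.5 moi). After 44 h further culture, infection was read as luciferase luminescence following a 15 min substrate incubation at room temperature.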
Pf growth 48h: inhibits P. falciparum growth in the first generation, 48 h. P. falciparum luciferase growth in erythrocytes, 48 h. Potency, µM (series often up to 28.7 µM), inactives show at the top dose activity change, negative = inhibition, hits mostly inhibitors. actives 5.9% (n = 310,000); note: % is set by controls: 0 for no effect and ±100 for the full control effect
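A one-generation exposure of luciferase-tagged malaria parasites in RPMI 1640/Albumax erythrocyte culture, 37 C and 5% CO2. Inhibition is inferred from decreased luminescence after adding detection reagent.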
Vaccinia mCherry: vaccinia inhibition (mCherry reporter) | actives 0.63% (n = 310,000) | AID 720579 | Potency, µM (top dose mostly 36.5 µM), without a hit: at the highest dose activity change, negative = inhibition, most hits filed as inhibitors | Vaccinia virus mCherry reporter infection, fluorescence; calls by dose curve; tested in A549 cells; note: % is set by controls: 0 for no effect and ±100 for the full control effect; nearly all actives have a fitted effect of over 35% in size
Starred values were filed as active, the others as inactive; i = inactive; ? = inconclusive; . = no result shown; [ ] = remark or other dose. Unless noted, calls come from the whole dose curve; as a rule, active = well fitted inhibition curve with a large enough effect; inconclusive = small, poorly fitted or top-dose-only effect, or another doubt; inactive = no such curve, though single readings can be large or run the other way. Potency is the fitted concentration of half-maximal effect.

SMILES	Pf growth 96h	NS1 function inh	Vaccinia Venus	HCV inhibitor	Pf growth 48h	Vaccinia mCherry
CC(C)=CCc1c2c(c3occ(-c4ccc(O)c(O)c4)c(=O)c3c1O)C=CC(C)(C)O2	.	8%	11µM*	?	.	10µM*
CCC(=O)Nc1ccc(-c2cc3ccccc3oc2=O)cc1	16%	-1%	-14%	22%	44%	i
Cn1c(SCc2ccc(Cl)cc2)nnc1-c1ccc(NC(=O)CCc2ccccc2)cc1	.	.	-14%	.	.	-2%
O=C(CSC1CC(=O)N(c2ccc(C(=O)O)cc2)C1=O)Nc1ccc(Cl)cc1 (stereo unspecified)	12µM*	0%	.	17%	2%	.
CCOc1ccc(NC(=O)CN(C)C(=O)Cc2c(C)nc3ccccc3c2C)cc1OCC	?	-3%	-15%	?	?	-23%
COc1ccc(F)cc1CN1CCN(CC(=O)Nc2ccccc2C(=O)NC2CC2)CC1	?	.	.	5%	?	.
Cn1c(=O)[nH]c(=O)c2c1nc(N1CCOCC1)n2CC(=O)c1ccccc1	?	-1%	-3%	-8%	38%	-1%
CCn1c2c(c(=N)c3c1CCC3)CCC2	0.19µM*	17%	19%	2%	0.47µM*	-11%
CCCCNC(=O)[C@H]1C[C@H]1[C@@H](O)[C@H](CO)NC(=O)[C@H](COCc1ccccc1)NC(=O)OC(C)(C)C	34%	-4%	-19%	4%	5%	i
Fc1ccc(Nc2nc(-c3ccncc3)nc3ccccc23)cc1F	?	1%	.	11µM*	?	.
c1ccc(SSc2ccccc2)cc1	7%	-5%	-13%	9%	-15%	i
CN1C(=O)C(=Cc2ccc(N3CCOCC3)o2)C(=O)N(C)C1=O	-6%	16%	-4%	8%	24%	i
C=CCCCCCCCCC(=O)N1CCN(c2cc3c(cc2F)c(=O)c(C(=O)O)cn3CC)CC1	?	-2%	.	-10%	?	.
O=C(Nc1nc(-c2cccs2)cs1)c1cccc(S(=O)(=O)N2CCCCC2)c1	?	15%	?	11µM*	?	?
CCC(Cc1ccccc1)NC(=O)C1CCN(c2nn3c(=O)cc(C)nc3s2)CC1 (stereo unspecified)	10µM*	18%	.	10%	-25%	.
CCOc1ccc(N(CC(=O)NC2CCCCC2)C(=O)CSc2nnc(COc3ccccc3)o2)cc1	?	0%	-22%	?	?	i
CC(=O)Cn1ncc(N2CCCCC2)c(Cl)c1=O	45%	3%	.	4%	40%	.
CC(C)[C@H](NS(=O)(=O)c1ccccc1)C(=O)OCC(=O)Nc1ccccc1Sc1ccccc1	50%	13%	-22%	-1%	1%	i
COc1ccccc1C1=NC(c2ccccc2)CN1c1ccccc1 (stereo unspecified)	4%	-1%	-13%	?	3%[0.00184 µM]	?
Cc1[nH]c(C)c2c(=O)n(Cc3ccc(Cl)cc3)ncc12	?	7%	.	10%	12µM*	.
CC1(C(=O)NS(=O)(=O)Cc2ccccc2C(F)(F)F)CCN1C(=O)c1cccc(F)c1 (stereo unspecified)	.	.	-5%	.	.	i
COC(=O)c1cc(=O)n(-c2ccccc2)c(=Nc2ccccc2)s1	-3%	-65%	5µM*	?	?	?
COc1ccc(C(CNC(=O)c2cccc(S(=O)(=O)N3CCCc4ccccc43)c2)N(C)C)cc1 (stereo unspecified)	.	.	?	?	.	-21%
CC1(C)CC(=O)C(C=NC(CCC(N)=O)C(=O)O)=C(O)C1 (stereo unspecified)	?	4%	-4%	-10%	2%	i
Cn1ncc(Cl)c1C(=O)N1CCOCC1	210%	.	-6%	17%	3%[5.75 µM]	-4%
SMILES	Pf growth 96h	NS1 function inh	Vaccinia Venus	HCV inhibitor	Pf growth 48h	Vaccinia mCherry
COc1ccc(-c2cc(C(F)(F)F)nc(SCC(=O)N3CCC(C)CC3)n2)cc1	.	.	-3%	.	.	-4%
Cc1nn2c(N3CCN(C(=O)c4ccco4)CC3)cc(C(C)(C)C)nc2c1-c1ccccc1	4.7µM*	-108%	10µM*	13%	?	.
O=[N+]([O-])c1ccc(N/N=C/c2cccnc2)cc1	?	-54%	-9%	11µM*	-21%	i
CN(C)/C=N/C(=S)Nc1ccc(Cl)cc1	-18%	-3%	-10%	3%	11%	-20%
CC(C)(C)c1cc(NCc2ccccn2)n2ncc(-c3ccccc3)c2n1	?	-51%	-3%[7.34 µM]	13µM*	?	-3%[7.34 µM]
S=C(NCc1ccccc1)N/N=C/c1cccs1	?	12%	.	?	7.4µM*	.
CCC(=O)N1CCN(c2ccccc2NC(=O)c2ccc(-c3cccc([N+](=O)[O-])c3)o2)CC1	5%	20%	12%	?	8.3µM*	i
CC(C)n1nnnc1SCC(=O)NC1CCCC1	5.2µM*	2%	4%	8%	51%	17%
CCCCc1cc(=O)oc2cc(C)cc(OCC(=O)N3C[C@H]4C[C@@H](C3)c3cccc(=O)n3C4)c12	?	-12%	-13%	-7%	10µM*	-15%
COc1ccc(-c2oc3ncnc(NCCCN4CCOCC4)c3c2-c2ccc(OC)cc2)cc1	82%	-46%	.	2.8µM*	5.2µM*	.
COC(=O)c1ccccc1NC(=O)COC(=O)c1ccc(C)c(NC(=O)c2ccco2)c1	2.3µM*	-18%	.	?	2.3µM*	.
NS(=O)(=O)c1ccc(CCNC(=O)c2ccc3nc4ccc(Cl)cc4c(=O)n3c2)cc1	6%	.	-18%	?	12µM*	-7%
COCCNC(=O)c1onc(CCl)c1C(=O)OC	?	3%	?	-1%	-11%	?
CCCCn1c(N)c(N(CCOC)C(=O)C2CCN(c3ncnc4sc(C)c(C)c34)CC2)c(=O)[nH]c1=O	12µM*	.	2%	?	12µM*	-14%
COC(=O)C1=C(c2ccccc2)C[C@@H]2CC[C@H]1N2C(=O)NC1CCCCC1	.	.	-11%	-20%	.	i
CC[C@]12c3[nH]c4cc(CCC(=O)N(C)C)ccc4c3CCN1C(=O)[C@@H](CC(=O)NCc1cccc(C(F)(F)F)c1)C[C@@H]2C(=O)N1CCN(C(=O)C2CC2)CC1	.	.	4%	0.56µM*	.	-2%
CCC/C=C/C=C/C(=O)OC1/C(=C/C(=O)OC)CC2CC(C(C)O)OC(=O)CC(O)CC3CC(OC(C)=O)C(C)(C)C(O)(CC4C/C(=C/C(=O)OC)CC(/C=C\C(C)(C)C1(O)O2)O4)O3 (stereo unspecified)	1.5µM*	.	.	.	3.8µM*	.
CC1CCCN(C2(O)C(=O)Nc3c(C(F)(F)F)cccc32)C1 (stereo unspecified)	-13%	3%	.	8%	4.1µM*	.
O=C(COC(=O)CCCc1c[nH]c2ccccc12)Nc1ccc2c(c1)OCO2	.	-50%	-11%	-7%	.	-16%
O=C(Nc1cccc(-c2cn3c(n2)SCC3)c1)c1ccc(Br)o1	0.74µM*	.	-9%	-10%	17%	i
